Screening results (PubChem)
Most compounds without a hit are left out; they make up all but 1.6% or so of the library.
NPR2 activator: GC-B (human) receptor activation; HEK293-GC-B cells, CNP EC30, cGMP TR-FRET; 0% at EC30 CNP, 100% saturating CNP; hit rate 0.11% among 370,000; AID 1920062; activation, % at 10 µM;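 active means activation at 10 µM reaching about 35% in either raw or pattern-adjusted values, limit read from the data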
PG9 Ab binder: PG9 antibody binding by small molecule | TR-FRET gp120-PG9 antibody binding | inhibition, % at 6.7 µM | hit rate 0.43% among 360,000 | AID 624416; in the data active means inhibition above about 8.5%
V-ATPase pH: alters yeast V-ATPase proton transport. S. cerevisiae, pHLuorin cytosolic pH fluorescence. response, % at 10 µM. hit rate 0.37% among 350,000; in the data active means response mostly above about 7.3%, no sharp cut-off; inactive means mostly below about 5.4%; further: actives read high
Rev-erbA mod: modulators of human Rev-erb alpha DNA binding; hit rate 0.79% among 370,000; activity, % at 10 µM; Rev-erbα–FITC-DNA binding, fluorescence polarization, 90 min; P20393;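 active means activity above about 14%, limit read from the data; passing the limit was not always enough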;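 further: 0% = DMSO wells with 35 nM protein and 100% = DMSO wells with 750 nM protein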
Target sequence (P20393 whole entry, looked up): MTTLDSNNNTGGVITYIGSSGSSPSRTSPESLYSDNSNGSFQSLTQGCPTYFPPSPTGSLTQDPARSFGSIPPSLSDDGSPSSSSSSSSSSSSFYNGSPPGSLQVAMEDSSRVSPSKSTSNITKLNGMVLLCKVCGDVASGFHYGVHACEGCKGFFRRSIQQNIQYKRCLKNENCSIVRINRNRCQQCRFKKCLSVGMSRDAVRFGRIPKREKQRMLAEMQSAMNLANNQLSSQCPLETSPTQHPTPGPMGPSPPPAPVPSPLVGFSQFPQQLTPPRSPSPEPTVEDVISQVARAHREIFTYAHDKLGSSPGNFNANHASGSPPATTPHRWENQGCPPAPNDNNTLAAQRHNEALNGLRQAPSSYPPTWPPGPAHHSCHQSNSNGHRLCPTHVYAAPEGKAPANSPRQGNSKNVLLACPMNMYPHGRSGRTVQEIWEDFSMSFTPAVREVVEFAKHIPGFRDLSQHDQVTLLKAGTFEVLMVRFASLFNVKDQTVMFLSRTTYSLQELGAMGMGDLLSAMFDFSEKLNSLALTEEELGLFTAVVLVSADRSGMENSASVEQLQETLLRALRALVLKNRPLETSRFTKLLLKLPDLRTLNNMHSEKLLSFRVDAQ
NPR1 activator: GC-A (human) enzyme activation. P16066. HEK293 GC-A cells, cGMP TR-FRET, EC30 ANP; 0% at EC30 ANP, 100% saturating ANP. activation, % at 10 µM. hit rate 0.14% among 370,000. AID 1671463; in the data active means activation above about 40%
* marks the source's active call; other numbers are inactive results; · = no result given.

SMILES	NPR2 activator	PG9 Ab binder	V-ATPase pH	Rev-erbA mod	NPR1 activator
O=C(Nc1ccccc1)NC1(C(=O)N2CCN(c3ncccn3)CC2)CCCCC1	3	0	16*	-2	2
O=C(CSc1n[nH]c(-c2cccs2)n1)NCc1ccc2c(c1)OCO2	1	2	-3	-2	-1
O=C(NCCc1ccc2c(c1)OCO2)c1cc(-c2ccccc2)c(N2CCOCC2)s1	10	·	·	4	3
O=C(CSc1nnc(-c2cccs2)n1Cc1ccco1)Nc1ccc(OCc2ccccc2)cc1	7	·	·	3	0
NC(=O)C1CCN(c2ccnc(Cl)n2)CC1	0	·	·	-3	1
O=[N+]([O-])c1cc(S(=O)(=O)N2CCCCCC2)ccc1F	48*	0	1	1	8
Cc1cc(Br)cn2c(Cc3ccccc3)c(-c3ccco3)nc12	35*	2	·	-1	32
COc1ccc(COc2cc(-c3cccc(OC)c3)nc3ccc(N)cc23)cc1	53*	2	3	-5	56*
CC1CCc2nc3ccccc3c(C(=O)OCC(=O)N3CCc4ccccc43)c2C1 (stereo unspecified)	1	-2	16*	7	-5
COC(=O)c1sc(-c2ccc(Cl)cc2)cc1NC(=O)/C=C/C(=O)O	-9	-2	0	-4	47*
COc1ccc(C(=O)C[n+]2ccc(N(C)C)cc2)cc1	0	-3	2	-2	-2
CCCc1nc(C)c2c(=O)[nH]c(-c3cc(S(=O)(=O)N4CCN(CC)CC4)ccc3OCC)nn12	65*	2	2	3	53*
Cc1ccc(S(=O)(=O)N2CCN(C(=O)c3ccc4nc[nH]c4c3)CC2)cc1	-2	2	15*	2	2
Cc1cccc2c(=O)n3c(cc12)-c1[nH]c2ccccc2c1CC3	35*	-2	2	-8	38
CC(C)(C)C1CCC2(CC1)C(Nc1cccc(C(F)(F)F)c1)=NC(=S)N2CC#N (stereo unspecified)	46*	-1	3	-4	2
COc1cccc(-c2cc(C(F)(F)F)n3ncc(C(=O)NCC4CCCO4)c3n2)c1 (stereo unspecified)	46*	0	-3	11	35
Clc1ccc(OCCSc2ncccn2)c(Br)c1	0	-1	2	2	49*
CCNC(=S)N/N=C/c1ccc(OCC(=O)Nc2ccc(OC)cc2)c(OC)c1	55*	-3	-1	1	39
Cc1ccc(S(=O)(=O)NCCNS(=O)(=O)c2ccc(C)cc2)cc1	1	0	338*	0	-2
O=C(c1ccccc1F)N1CCN(S(=O)(=O)c2ccc3ccccc3c2)CC1	-6	-1	-2	4	-25
CC(=O)c1cc(-c2cccc(Cl)c2O)c(=O)n2c1CCC2	-1	·	·	-4	2
C=CCN(C(=O)[C@@H](C1CC1)[C@@H](O)c1ccc2ccccc2c1)c1ccccc1	-2	·	·	4	-3
COc1ccc(/C=C2\CC3(OC(=O)c4ccc(F)cc4)CCCN2C3)cc1 (stereo unspecified)	2	·	·	-1	3
CCn1c(SCC(=O)Nc2cccc(NC(C)=O)c2)nc2c([nH]c3ccccc32)c1=O	-1	-5	2	-15	1
COc1cccc2cc(C(=O)C3=C(O)C(=O)N(CCN4CCOCC4)C3c3ccc(C)o3)oc12 (stereo unspecified)	-3	2	3	-2	0
SMILES	NPR2 activator	PG9 Ab binder	V-ATPase pH	Rev-erbA mod	NPR1 activator
O=C(CCN1CCN(c2ccccc2)CC1)c1ccc(Br)cc1	0	-3	8	5	40*
CCOC(=O)c1cccc(Nc2ncnc3ccc(C)cc23)c1	-5	-1	4	7	4
COc1ccc(NC(=O)COc2ccc(Br)cc2)c(OC)c1	0	2	-4	8	1
O=S1(=O)c2c(cccc2N2CCSCC2)Oc2ccccc2CN1Cc1cn(Cc2ccc(C(F)(F)F)cc2)nn1	4	·	·	2	3
Clc1ncnc2c1oc1ccccc12	34	-1	-3	-2	53*
CCOC(=O)Cn1cc(CN2CCS(=O)(=O)N(Cc3ccc(F)cc3)C(C(=O)OC)C2)nn1 (stereo unspecified)	1	·	·	-5	3
COc1ccc(S[C@]2(C(=O)NC3CC3)CC(=O)N[C@@H]2c2ccc(OC)cc2)cc1	-2	·	·	3	0
COc1cccc(CNC(=O)COC(=O)CNC(=O)c2ccc(-c3ccccc3)cc2)c1	8	-1	11	0	47*
O=C1NCCN/C1=C\C(=O)c1ccc(Cl)cc1	-2	1	-2	0	41*
CC(=O)Oc1ccc(N(C(C)=O)S(=O)(=O)c2ccc(C)cc2)c2ccccc12	0	0	0	-1	-2
COc1ccc(-n2nc(C#N)c(Cl)cc2=O)cc1	1	0	0	-5	47*
CN1C(=O)c2cc(NC(=O)c3ccc(F)cc3)ccc2OC[C@H]2O[C@H](CC(=O)NC3CCC3)CC[C@H]21	1	·	·	0	-3
O=[N+]([O-])c1cc(S(=O)(=O)N2CCCC2)ccc1O	2	0	-4	0	-2
CN(C(=O)[C@@H](C1CC1)[C@@H](O)c1ccc(Cl)cc1)c1ccccc1	3	·	·	3	-5
Cc1ccc([C@@H]2[C@@H]3C(=O)N(c4ccccc4)C(=O)[C@@H]3[C@]3(C)C(=O)N(Cc4ccc(-c5ccccc5)cc4)CC(=O)N23)o1	0	1	0	1	49*
Cc1cc(C)cc(N=Cc2ccc([N+](=O)[O-])s2)c1	0	0	112*	-1	-1
C=CCN1C(=O)[C@H](CC(=O)NCc2cccs2)[C@@]2(C(=O)OCC)CCCC=C12	-1	·	·	-4	-2
O=S(=O)(c1ccc(Cl)nc1)N1CCC(Cc2ccccc2)CC1	-2	0	1	0	-4
CC(=O)Nc1ccc(OC(C)=O)cc1	·	·	·	-2	·
CC1(C)Cc2c(c(N3CCOCC3)nc3sc4c(NCC5CCCO5)nnnc4c23)CS1 (stereo unspecified)	49*	-1	-1	5	39
COc1cccc(OC)c1NC(=O)OC1CCC12CCC(c1ccccc1)CC2 (stereo unspecified)	-3	·	·	-11	-3
NC[C@H]1O[C@H](O[C@@H]2[C@H](O)[C@@H](O[C@H]3O[C@H](CO)[C@@H](O)[C@H](N)[C@H]3O)[C@H](N)C[C@@H]2N)[C@H](O)[C@@H](O)[C@@H]1O	·	·	·	0	·
CC(=O)Nc1ccc2oc(-c3cc(F)c(F)cc3Cl)nc2c1	-8	0	3	3	58*
